# Reference: ChEMBL document CHEMBL3433997, “St. Jude Leishmania screening dataset” (2016)
# Legend:
# Format in all cases: functional
# [1] = biological target: Solute carrier family 2, facilitated glucose transporter member 1 (Homo sapiens) (UniProt P11166); assay: ST_JUDE_LEISH: Cytotoxicity at 2uM final concentration against transgenic Leishmania Mexicana promastigotes LmGLUT1 that are glucose transport deficient and complemented with the human glucose transporter GLUT1. Activity is measured by DNA content using SYBR green in vitro
# [2] = biological target: Hexose transporter 1 (Plasmodium falciparum) (UniProt O97467); assay: ST_JUDE_LEISH: Cytotoxicity at 2uM final concentration against transgenic Leishmania Mexicana promastigotes LmPfHT that are glucose transport deficient and complemented with the Plasmodium falciparum hexose transporter. Activity is measured by DNA content using SYBR green in vitro
# [3] = biological target: Glucose transporter (Leishmania mexicana) (UniProt O61059); assay: ST_JUDE_LEISH: Cytotoxicity at 2uM final concentration against transgenic Leishmania Mexicana promastigotes LmGT2 that are glucose transport deficient and complemented with the L. Mexicana glucose transporter 2. Activity is measured by DNA content using SYBR green in vitro
# Chain of Solute carrier family 2, facilitated glucose transporter member 1 (Homo sapiens) (P11166 whole entry): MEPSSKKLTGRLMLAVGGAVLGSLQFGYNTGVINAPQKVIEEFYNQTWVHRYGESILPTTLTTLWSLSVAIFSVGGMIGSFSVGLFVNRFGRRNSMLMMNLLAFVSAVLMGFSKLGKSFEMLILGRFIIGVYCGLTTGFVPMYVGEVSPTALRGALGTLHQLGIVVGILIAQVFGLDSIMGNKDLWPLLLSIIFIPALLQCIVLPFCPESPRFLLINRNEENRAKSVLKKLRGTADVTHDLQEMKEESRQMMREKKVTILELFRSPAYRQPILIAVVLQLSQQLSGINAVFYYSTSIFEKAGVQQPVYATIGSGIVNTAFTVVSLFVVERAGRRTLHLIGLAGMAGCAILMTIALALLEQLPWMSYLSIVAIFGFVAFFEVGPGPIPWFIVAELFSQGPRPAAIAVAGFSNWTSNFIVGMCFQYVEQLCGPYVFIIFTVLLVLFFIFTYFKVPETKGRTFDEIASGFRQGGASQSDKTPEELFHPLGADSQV
structure (smiles),measurement,setting,value
COc1ccc(CC2(c3ccc(F)cc3)N=C(N)N(CCCc3ccccc3)C2=O)cc1 (centres undefined),inhibition,[1],5.85%
same,inhibition,[2],5.5%
same,inhibition,[3],4.39%
Cc1ccc(-c2ccc3c(c2)C=C(C(=O)NCC2CCN(CC4CCN(C(=O)/C=C/c5ccc(Cl)c(Cl)c5)CC4)CC2)CCC3)cc1,inhibition,[1],1.1%
same,inhibition,[2],0.59%
same,inhibition,[3],-0.85%
Cc1c(C(=O)Nc2cc(Sc3ccc(F)cc3)cc([N+](=O)[O-])c2)sc2ncn(Cc3cccc(F)c3)c(=O)c12,inhibition,[1],3.77%
same,inhibition,[2],-2.45%
same,inhibition,[3],7.11%
NCC1CCCN1Cc1cccc(-c2cccc(-c3nc4cc(F)ccc4[nH]3)c2)c1 (centres undefined),inhibition,[1],0.19%
same,inhibition,[2],0.88%
same,inhibition,[3],1.02%
COc1ccc(Nc2nc(NCc3ccc(-n4ccnc4)cc3)cc(-c3ccc(OC)cc3)n2)cc1,inhibition,[1],3.31%
same,inhibition,[2],2.46%
same,inhibition,[3],3.46%
COc1ccc(C(=O)NCCCCN2CCC(c3ccc4c(c3OC)CCCC4)CC2)cc1-c1ccc(C(F)(F)F)cc1,inhibition,[1],-1.89%
same,inhibition,[2],0.84%
same,inhibition,[3],-1.69%
COc1ccc(C2=CCN(c3ccc(Cl)c(Cl)c3)C2=O)cc1OCCN1CCCCC1,inhibition,[1],3.36%
same,inhibition,[2],1.21%
same,inhibition,[3],-4.01%
COc1ccc(C(=O)Nc2ccc(-c3ccc([N+](=O)[O-])cc3)cc2)cc1CCCN(C)C,inhibition,[1],2.83%
same,inhibition,[2],3.93%
same,inhibition,[3],2.45%
CC(C)(CN1CCCC1)CN(Cc1ccc(-c2ccc(C(F)(F)F)cc2)cc1)C(=O)Cn1c(CCc2cccc(F)c2F)nc(=O)c2ccccc21,inhibition,[1],10.3%
same,inhibition,[2],8.05%
same,inhibition,[3],8.96%
CO/C(=C\C=C\c1cc2cc(Cl)c(Cl)cc2[nH]1)C(=O)NCCCN1CCN(c2cccc(Cl)c2)CC1,inhibition,[1],-1.14%
same,inhibition,[2],-0.72%
same,inhibition,[3],-1.82%
N=C1N=C(N)NCN1OCc1ccc(Cl)c(Cl)c1,inhibition,[1],3.39%
same,inhibition,[2],1.71%
same,inhibition,[3],-0.31%
O=C(/C=C/c1cccc2c1OCO2)Nc1ccnc2ccncc12,inhibition,[1],1.56%
same,inhibition,[2],1.4%
same,inhibition,[3],1.89%
C=CCc1cc(OC)ccc1OCCCOc1c(C)nc(N)nc1N,inhibition,[1],78.2%
same,inhibition,[2],77.6%
same,inhibition,[3],65.3%
CC(C)OC(=O)c1ccc(NC(=O)N[C@@H](Cc2ccc(O)cc2)C(=O)NC2CC3CCC(C2)N3Cc2ccccc2)cc1 (some centres undefined),inhibition,[1],5.85%
same,inhibition,[2],4.77%
same,inhibition,[3],-0.07%
COc1ccc(CNCCCCCCNCCc2ccc(Cl)cc2)cc1OC,inhibition,[1],1.25%
same,inhibition,[2],1.81%
same,inhibition,[3],3.24%
O=C(Nc1cccc(-c2ccc(-c3nc4cc(C(F)(F)F)ccc4[nH]3)cc2)c1)Nc1ccc(Cl)c(Cl)c1,inhibition,[1],3.88%
same,inhibition,[2],2.8%
same,inhibition,[3],1.65%
CC12CCC(CN(CC(O)Cn3c4ccccc4c4cc(I)ccc43)C1)C2(C)C (centres undefined),inhibition,[1],2.02%
same,inhibition,[2],2.5%
same,inhibition,[3],0.07%
COc1ccc2nccc([C@@H](O)CN3CCC(NCc4cc5oc(=O)[nH]c5cc4F)CC3)c2c1,inhibition,[1],0.09%
same,inhibition,[2],0.65%
same,inhibition,[3],2.44%
Nc1nccc2ccc(-c3ccsc3)cc12,inhibition,[1],5.2%
same,inhibition,[2],3.92%
same,inhibition,[3],4.09%
Fc1ccc2[nH]c(-c3ccc(-c4cccc(CN5CCCCC5)c4)cc3)nc2c1,inhibition,[1],1.59%
same,inhibition,[2],1.72%
same,inhibition,[3],1.72%
CC1=C(C(=O)Nc2cc3cn[nH]c3cc2F)C(c2ccc(Cl)c(NS(C)(=O)=O)c2)CC(=O)N1 (centres undefined),inhibition,[1],-2.07%
same,inhibition,[2],-0.1%
same,inhibition,[3],-2.27%
CCc1nc(N)nc(N)c1-c1ccc(C(C)C)cc1,inhibition,[1],2.65%
same,inhibition,[2],2.31%
same,inhibition,[3],2.86%
CCS(=O)(=O)c1ccc(/C(=N/OC)c2ccc[nH]2)cc1,inhibition,[1],0.36%
same,inhibition,[2],0.06%
same,inhibition,[3],0.42%
CN(C)c1ccc(-c2ccc(C(=O)NC3CCN(Cc4ccc(C(C)(C)C)cc4)CC3)s2)cc1,inhibition,[1],2.66%
same,inhibition,[2],1.51%
same,inhibition,[3],-2.12%
COc1cccc(NC(=O)COc2ccc(C(=O)Nc3nc4ccccc4[nH]3)cc2)c1,inhibition,[1],2.45%
same,inhibition,[2],2.07%
same,inhibition,[3],-1.7%
COc1cccc(C(=O)Nc2nc3c(s2)CCN(Cc2ccccc2N2CCNCC2)CC3)c1,inhibition,[1],12.3%
same,inhibition,[2],13.7%
same,inhibition,[3],10.7%
CCCNCc1ccc(-c2ccc(CN(CCOC)C(=O)c3ccco3)cc2)nc1,inhibition,[1],0.5%
same,inhibition,[2],0.17%
same,inhibition,[3],2.77%
Cc1cccc2nc(-c3ccc(-c4ccc(NC(=O)C5CCN(C)CC5)cc4)cc3)[nH]c12,inhibition,[1],3.08%
same,inhibition,[2],5.28%
same,inhibition,[3],1.38%
O=C(CCc1c[nH]cn1)Nc1cccc(-c2cccc(-c3nc4cc(C(F)(F)F)ccc4[nH]3)c2)c1,inhibition,[1],-0.34%
same,inhibition,[2],0.58%
same,inhibition,[3],0.79%
CN(C)Cc1ccc2nc(-c3cccc(Cc4cc(Cl)ccc4OCc4ccc(Cl)cc4F)n3)[nH]c2c1,inhibition,[1],-0.36%
same,inhibition,[2],-0.21%
same,inhibition,[3],-1.22%
COc1ccc(NC(=O)c2cn(-c3ccc(C(C)(C)C)cc3)nc2C)cc1N1CCN(C)CC1,inhibition,[1],1.31%
same,inhibition,[2],0.2%
same,inhibition,[3],1.64%
COc1ccc(Cl)cc1N1CCN(CCCNC(=O)c2ccc(-c3nc4cc(Cl)c(C)cc4[nH]3)c(F)c2)CC1,inhibition,[1],1.96%
same,inhibition,[2],0.19%
same,inhibition,[3],0.07%
CCCN1CCCN(Cc2cccc(NC(=O)c3ccc(-c4ccccc4)cc3)c2)CC1,inhibition,[1],0.74%
same,inhibition,[2],0.03%
same,inhibition,[3],-5.12%
N=C(N)Nc1nccc(NCc2ccccc2)n1,inhibition,[1],-2.64%
same,inhibition,[2],-0.68%
same,inhibition,[3],-0.48%
Cc1cc(N[C@@H](Cc2ccccc2)C(=O)NC2CCCC2)nc(NCCc2ccc(F)cc2)n1,inhibition,[1],5.06%
same,inhibition,[2],5.18%
same,inhibition,[3],-0.53%
CC(C)(C)N1CCC(N(Cc2ccc(-c3ccc(C(F)(F)F)cc3)cc2)C(=O)Cn2c(CCc3cccc(F)c3F)cc(=O)c3ccccc32)CC1,inhibition,[1],1.29%
same,inhibition,[2],0.14%
same,inhibition,[3],1.02%
Cc1cc2cc(-c3ccc(CN)cc3)ccc2nc1N,inhibition,[1],-1.44%
same,inhibition,[2],1.71%
same,inhibition,[3],-3.5%
O=C(CCC1CCCCC1=O)c1ccccc1 (centres undefined),inhibition,[1],3.73%
same,inhibition,[2],2.15%
same,inhibition,[3],1.52%
O=C(NC(=O)c1ccccc1O)c1ccccc1O,inhibition,[1],-0.08%
same,inhibition,[2],0.7%
same,inhibition,[3],0.89%
CCOC(=O)CCCOc1c(OC)cc(Cc2cnc(N)nc2N)cc1OC,inhibition,[1],-1.3%
same,inhibition,[2],-0.68%
same,inhibition,[3],-2.34%
C(=N\Nc1nccc2sc(-c3cccnc3)cc12)/c1cccnc1,inhibition,[1],2.11%
same,inhibition,[2],1.38%
same,inhibition,[3],1.05%
CCN1CCN(c2cc(C)c3cc(NC(=O)c4ccc([N+](=O)[O-])c(C)c4)ccc3n2)CC1,inhibition,[1],3.68%
same,inhibition,[2],5.06%
same,inhibition,[3],7.26%
CCN(CC)CCCN(CCCN(CC)CC)c1cc(C)nc(Nc2ccc(Cl)cc2)n1,inhibition,[1],2.61%
same,inhibition,[2],0.88%
same,inhibition,[3],0.26%
Cc1cccc2nc(-c3cccc(-c4ccc(NC(=O)NC5CC5c5ccccc5)cc4)c3)[nH]c12 (centres undefined),inhibition,[1],6.4%
same,inhibition,[2],3.69%
same,inhibition,[3],5.64%
C=CCC(C(=O)Nc1ccnc2ccc(OC)cc12)C1CCN(CCCCCCC)CC1 (centres undefined),inhibition,[1],1.74%
same,inhibition,[2],1.29%
same,inhibition,[3],0.87%
Fc1ccc2[nH]c(-c3cccc(-c4ccc(CNCc5cnn(-c6ccccc6)n5)cc4)c3)nc2c1,inhibition,[1],0.4%
same,inhibition,[2],1.9%
same,inhibition,[3],0.03%
O=C(/C=C/c1ccsc1)N1CCC(CCN2CCC(c3c[nH]c4ccccc34)CC2)CC1,inhibition,[1],2.34%
same,inhibition,[2],3.57%
same,inhibition,[3],6.24%
Cc1nc(-c2cccc(C(F)(F)F)c2)n2nc(Nc3ccc(OCCN4CCCC4)cc3)ncc12,inhibition,[1],76%
same,inhibition,[2],53.7%
same,inhibition,[3],9.22%
